# Results as given in PubChem BioAssay (NCATS).
# Unmarked numbers belong to inactive results. Results filed as inconclusive are left out. A call without a number means that no potency is given here. Calls of active or inactive are those of the source. The call rests on the fitted dose curve; in most records, active means well fitted curve in the direction sought with a large enough effect; inconclusive means small, poorly fitted or top-dose-only effect, or another doubt; inactive means no such curve, though single readings can be large; an effect the other way counts as inactive or inconclusive.
# Experiments:
# [1] = tested on: Zika virus NS2B-NS3 protease (linked construct); experiment: Primary screen NINDS Rhodamine qHTS for Zika virus inhibitors (AID 1347160); further: potency means the concentration at half of the fitted maximal effect; nearly all actives have a fitted effect of over 55% in size
# In short: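 Percent inhibition, normalized to uninhibited and enzyme-free controls, is fitted to a 4-parameter Hill equation. Fluorescence change comes from a 15-min cleavage of 1.5 microM bis-peptide Rhodamine110 substrate by 25 nM linked NS2B-NS3 at room temperature.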
# [2] = OV-KATE Cancer Cell Toxicity qHTS against the NCATS CANVASS Library (AID 1347345)
# In short: (§1)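 1000 cells/well seeded and rested 4 h at 37 °C before pin transfer of compounds in an 11-pnt series. Exposure 72 h at 37 °C/5% CO2; viability by CellTiter-Glo luminescence after 15 min at room temperature.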
# [3] = HPAF-II Cancer Cell Toxicity qHTS against the NCATS CANVASS Library (AID 1347346); further: potency means the concentration at half of the fitted maximal effect; nearly all actives have a fitted effect of over 55% in size
# In short: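 HPAF-II cells were seeded at 1000 cells/well, allowed to settle for 4 h at 37 degrees C, then exposed to compounds in an 11-point series for 72 h. Viability was read by CellTiter-Glo luminescence.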
# [4] = UWB1.289 Cancer Cell Toxicity qHTS against the NCATS CANVASS Library (AID 1347347); further: series mostly up to about 38 µM; nearly all actives have a fitted effect of over 60% in size
# In short: as §1
# [5] = OV-SAHO Cancer Cell Toxicity qHTS against the NCATS CANVASS Library (AID 1347348); further: series mostly up to about 38 µM; nearly all actives have a fitted effect of over 55% in size
# In short: as §1
# [6] = SW1088 Cancer Cell Toxicity qHTS against the NCATS CANVASS Library (AID 1347350); further: series mostly up to about 38 µM; nearly all actives have a fitted effect of over 75% in size
# In short: as §1
# [7] = U-118MG Cancer Cell Toxicity qHTS against the NCATS CANVASS Library (AID 1347351); further: series mostly up to about 38 µM
# In short: as §1
# [8] = COV-362 Cancer Cell Toxicity qHTS against the NCATS CANVASS Library (AID 1347352); further: series mostly up to about 38 µM
# In short: (§2)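 Cells were seeded at 1000 per well and allowed to settle 4 hours at 37 degrees C before pin transfer of compounds as an 11-point series. Viability was read by CellTiter-Glo luminescence after 72 hours' exposure.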
# [9] = A2780 Cisplatin Sensitive Ovarian Cancer Cell Toxicity qHTS against the NCATS CANVASS Library (AID 1347353); further: nearly all actives have a fitted effect of over 60% in size
# In short: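 A2780 cisplatin-sensitive cells (750 per well) were seeded, left 4 h at 37 °C, then pin-dosed in an 11-point series. After 72 h at 37 °C/5% CO2, viability was measured as ATPLite luminescence.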
# [10] = UWB1.289-WTBRCA1 Cancer Cell Toxicity qHTS against the NCATS CANVASS Library (AID 1347354)
# In short: as §2
# [11] = HPAF-II 24hr Apoptosis Induction qHTS against the NCATS CANVASS Library (AID 1347356)
# In short: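 HPAF-II cells (500/well) in DMEM + 10% FBS were treated with an 11-point compound series for 24 hours at 37 degrees C. Caspase-3/7 activity was then read by Caspase-Glo DEVD luminescence after 15 min.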
# [12] = HEK293 18hr Apoptosis Induction qHTS against the NCATS CANVASS Library (AID 1347357)
# In short: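 HEK293 cells (500 per well, DMEM with 10% FBS) were treated with natural products, incubated 18 hours at 37 degrees C, then caspase-3/7 activity was read by Caspase-Glo luminescence after 15 min at room temperature.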
# [13] = HPAF-II 12hr Apoptosis Induction qHTS against the NCATS CANVASS Library (AID 1347358)
# In short: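 HPAF-II cells (500/well, DMEM + 10% FBS) were exposed to compounds for 12 hours at 37 degrees C. Caspase-3/7 activity was then read by Caspase-Glo 3/7 luminescence after 15 min at room temperature.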
# [14] = HEK293 24hr Apoptosis Induction qHTS against the NCATS CANVASS Library (AID 1347359)
# In short: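 Caspase-3/7 activation measured as luminescence from the DEVD-based Caspase-Glo reagent, 15 min at room temperature, following 24-hour compound treatment of HEK293 cells.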
# [15] = HPAF-II 18hr Apoptosis Induction qHTS against the NCATS CANVASS Library (AID 1347360)
# In short: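 HPAF-II cells (500/well, DMEM + 10% FBS) were exposed to compounds for 18 hours at 37 degrees C. Caspase-3/7 activity was then read by Caspase-Glo 3/7 luminescence after 15 min at room temperature.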
# [16] = HEK293 12hr Apoptosis Induction qHTS against the NCATS CANVASS Library (AID 1347361)
# In short: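 Read-out: Caspase-Glo 3/7 luminescence (DEVD substrate), 15 min RT. Preceded by 12 h compound exposure of HEK293, 500 cells/well, 11-pt qHTS titration; doxorubicin titration as control.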
# [17] = tested on: NAD(P)H diaphorase (Clostridium kluyveri); experiment: Diaphorse counterscreen qHTS: Assay Interference Panel against the NCATS CANVASS Library (AID 1347362)
# In short: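 Counterscreen for coupling-enzyme interference: resorufin fluorescence from resazurin/NADH turnover, read after 5 min at room temperature. Compounds were tested over an 11-point series after 15 min dark preincubation with diaphorase in PBS-Tween.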
# [18] = molecular target: Luciferin 4-monooxygenase (Photinus pyralis) (UniProt P08659); experiment: Firefly luciferase counterscreen qHTS: Assay Interference Panel against the NCATS CANVASS Library (AID 1347363); further: series mostly up to about 57 µM
# In short: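 Luminescence inhibition readout: compounds (11-point qHTS) sat 15 min at room temperature with substrate mix (0.013 mM luciferin and ATP), then firefly luciferase was added and signal read 5 min later.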
# [19] = KB-8-5-11 Cancer Cell Toxicity qHTS against the NCATS CANVASS Library (AID 1347364); further: nearly all actives have a fitted effect of over 75% in size
# In short: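 KB-8-5-11 cells (500/well) in DMEM + 10% FBS were exposed to compounds in an 11-point qHTS series for 72 hr at 37C, 5% CO2. Viability was read by CellTiter-Glo luminescence.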
# [20] = SDT Cancer Cell Toxicity qHTS against the NCATS CANVASS Library (AID 1347365);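 further: SDT canine glioma cells 500 per well in 1536 well plates; series mostly up to about 46 µM; nearly all actives have a fitted effect of over 60% in size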
# In short: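 SDT canine glioma cells (500 cells/well) were exposed to compounds in an 11-point series for 72 hr at 37C, 5% CO2; viability was read as ATP content by CellTiterGlo luminescence.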
# [21] = KB-3-1 Cancer Cell Toxicity qHTS against the NCATS CANVASS Library (AID 1347366); further: nearly all actives have a fitted effect of over 75% in size
# In short: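 KB-3-1 cells (500 cells/well) in DMEM + 10% FBS were treated with compounds for 72 hr at 37C, 5% CO2. Viability was read as CellTiter-Glo luminescence after 10 minutes at room temperature.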
# [22] = qHTS for ATAD5 Agonist screened against the NCATS CANVASS Library (AID 1347367);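 further: luciferase reporter driven by ATAD5 which rises upon DNA damage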
# In short: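 HEK293T cells stably carrying an ATAD5-controlled luciferase reporter (2000 cells/well) attached for 5 hr, then received compounds in an 11-point series for 16hr at 37C. Luminescence was read after a 30 min room-temperature reagent step.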
# Luciferin 4-monooxygenase (Photinus pyralis), sequence (P08659 whole entry, looked up): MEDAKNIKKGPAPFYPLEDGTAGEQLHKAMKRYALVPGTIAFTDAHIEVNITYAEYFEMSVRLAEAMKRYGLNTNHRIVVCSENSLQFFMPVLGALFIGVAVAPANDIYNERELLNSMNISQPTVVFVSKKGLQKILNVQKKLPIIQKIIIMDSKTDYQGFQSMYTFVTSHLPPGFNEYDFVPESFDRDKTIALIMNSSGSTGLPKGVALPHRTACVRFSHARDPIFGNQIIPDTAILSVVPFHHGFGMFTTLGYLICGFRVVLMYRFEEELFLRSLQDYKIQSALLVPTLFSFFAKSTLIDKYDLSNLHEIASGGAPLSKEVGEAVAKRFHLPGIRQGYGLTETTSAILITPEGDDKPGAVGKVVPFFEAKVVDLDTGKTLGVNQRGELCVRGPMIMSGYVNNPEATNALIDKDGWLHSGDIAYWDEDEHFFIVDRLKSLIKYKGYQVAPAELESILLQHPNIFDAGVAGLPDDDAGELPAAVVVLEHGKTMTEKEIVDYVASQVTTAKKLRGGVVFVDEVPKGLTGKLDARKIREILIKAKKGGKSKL
compound,measurement,setting,value
CCCCCCCCCCCCCCCC(=O)OC/C=C(\C)CCCC(C)CC(C)C(C)C (configuration not stated),Potency,[1],55.3 µM (active)
same,Potency,[2],inactive
same,Potency,[3],0.298 µM (active)
same,Potency,[4],inactive
same,Potency,[5],inactive
same,Potency,[6],inactive
same,Potency,[7],inactive
same,Potency,[8],inactive
same,Potency,[9],inactive
same,Potency,[10],inactive
same,outcome,[11],inactive
same,Potency,[12],inactive
same,Potency,[13],inactive
same,Potency,[14],inactive
same,Potency,[15],inactive
same,Potency,[16],inactive
same,Potency,[17],inactive
same,Potency,[18],inactive
same,Potency,[19],inactive
same,Potency,[20],inactive
same,Potency,[21],inactive
same,Potency,[22],inactive
